Data: PubChem BioAssay AID1159580 (chemical genetic matrix, 2015)
About 2,000 (36%) of roughly 5,500 compounds were called active. Roughly 18% stayed inconclusive and do not appear here. No stated cut-off is given here; in the data, active means normalized growth mostly below about 0.91 (no sharp cut-off); inconclusive means no clear call, values can overlap the other calls; inactive means mostly above about 0.92. The list shows a part of the results.

Experiment: chemical genetic growth profiling, strain panel (AID 1159580);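 further: tested at 20 µM; growth read once vehicle control cultures reached saturation at 30 °C; 1 = growth at the plate median or of vehicle wells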
Conditions: S. cerevisiae deletion strains, growth OD

Measured: normalized growth

COC(=O)c1ccc(Oc2c(C(F)(F)F)oc3cc(O)ccc3c2=O)cc1
inactive: locus YAR019C, strain CDC15, stronger effect = lower value 0.976 | locus YBL105C, strain PKC1, stronger effect = lower value 0.976 | locus YBR135W, strain CKS1, stronger effect = lower value 0.975 | locus YBR136W, strain MEC1, stronger effect = lower value 0.974 | locus YBR160W, strain CDC28, stronger effect = lower value 0.986 | locus YDL017W, strain CDC7, stronger effect = lower value 0.977 | locus YDL028C, strain MPS1, stronger effect = lower value 0.979 | locus YDL101C, strain DUN1, stronger effect = lower value 0.982 | locus YDL108W, strain KIN28, stronger effect = lower value 0.976 | locus YDL132W, strain cdc53, stronger effect = lower value 0.961 | locus YDL214C, strain PRR2, stronger effect = lower value 0.949 | locus YDR052C, strain DBF4, stronger effect = lower value 0.984 | locus YDR054C, strain cdc34, stronger effect = lower value 0.959 | locus YDR226W, strain ADK1, stronger effect = lower value 0.964 | locus YDR477W, strain SNF1, stronger effect = lower value 0.948 | locus YER123W, strain YCK3, stronger effect = lower value 0.924 | locus YER133W, strain GLC7, stronger effect = lower value 0.929 | locus YFL009W, strain cdc4, stronger effect = lower value 0.969 | locus YFL029C, strain CAK1, stronger effect = lower value 0.976 | locus YFR003C, strain YPI1, stronger effect = lower value 0.974 | locus YFR019W, strain FAB1, stronger effect = lower value 0.938 | locus YFR028C, strain CDC14, stronger effect = lower value 0.965 | locus YGR040W, strain KSS1, stronger effect = lower value 0.941 | locus YGR052W, strain FMP48, stronger effect = lower value 0.962 | locus YGR092W, strain DBF2, stronger effect = lower value 0.948 | locus YHR030C, strain SLT2, stronger effect = lower value 0.902 | locus YHR079C, strain IRE1, stronger effect = lower value 0.926 | locus YHR082C, strain KSP1, stronger effect = lower value 1.01 | locus YHR205W, strain SCH9, stronger effect = lower value 0.949 | locus YIL147C, strain SLN1, stronger effect = lower value 0.978 | locus YJL095W, strain BCK1, stronger effect = lower value 0.904 | locus YJL128C, strain PBS2, stronger effect = lower value 0.941 | locus YJL157C, strain FAR1, stronger effect = lower value 0.936 | locus YJR016C, strain ILV3, stronger effect = lower value 0.974 | locus YJR066W, strain TOR1 (second series), stronger effect = lower value 0.93 | locus YJR066W, strain TOR1, stronger effect = lower value 1.01 | locus YKL048C, strain ELM1, stronger effect = lower value 0.968 | locus YKL067W, strain YNK1, stronger effect = lower value 0.956 | locus YKL101W, strain HSL1, stronger effect = lower value 0.945 | locus YKL193C, strain SDS22, stronger effect = lower value 0.967 | locus YKL203C, strain TOR2, stronger effect = lower value 1.01 | locus YLR113W, strain HOG1, stronger effect = lower value 0.869 | locus YLR133W, strain CKI1, stronger effect = lower value 0.95 | locus YLR403W, strain SFP1, stronger effect = lower value 0.938 | locus YML070W, strain DAK1, stronger effect = lower value 0.934 | locus YMR001C, strain CDC5, stronger effect = lower value 0.972 | locus YMR205C, strain PFK2 (second series), stronger effect = lower value 0.969 | locus YMR277W, strain FCP1, stronger effect = lower value 0.978 | locus YNL006W, strain LST8, stronger effect = lower value 0.972 | locus YNL020C, strain ARK1, stronger effect = lower value 0.949 | locus YNL161W, strain CBK1, stronger effect = lower value 0.962 | locus YNL183C, strain NPR1, stronger effect = lower value 1.02 | locus YNL207W, strain RIO2, stronger effect = lower value 0.969 | locus YNL222W, strain SSU72, stronger effect = lower value 0.979 | locus YNL307C, strain MCK1 (second series), stronger effect = lower value 0.95 | locus YOL078W, strain AVO1, stronger effect = lower value 0.97 | locus YOL136C, strain PFK27, stronger effect = lower value 0.933 | locus YOR061W, strain CKA2, stronger effect = lower value 0.968 | locus YOR119C, strain RIO1, stronger effect = lower value 1.02 | locus YOR231W, strain MKK1, stronger effect = lower value 0.967 | locus YOR329C, strain SCD5, stronger effect = lower value 0.975 | locus YPL031C, strain PHO85, stronger effect = lower value 0.94 | locus YPL153C, strain RAD53, stronger effect = lower value 0.935 | locus YPL204W, strain HRR25, stronger effect = lower value 0.95 | locus YPL209C, strain IPL1, stronger effect = lower value 0.971 | locus YPL256C, strain CLN2, stronger effect = lower value 0.9 | locus YPR025C, strain CCL1, stronger effect = lower value 0.98 | locus YPR106W, strain ISR1, stronger effect = lower value 0.979 | locus YPR111W, strain DBF20, stronger effect = lower value 0.979 | strain NNK1, stronger effect = lower value 0.973 | strain TSCII, stronger effect = lower value 0.96
